What all share (design): scale not given: direction of the effect not stated beside the values
Assay [1] has as its target Protein translocase subunit SecA (Escherichia coli (strain K12)) (UniProt P10408). The assay is described as follows: Assay to Identify E. coli SecA ATPase Inhibitors. Format: functional. Conditions: 30 µM.
The target in assay [2] is T1, Ubiquitin-activating enzyme e1, putative (Leishmania donovani (strain BPK282A1)) (UniProt E9BSI1).
T1 sequence (whole entry): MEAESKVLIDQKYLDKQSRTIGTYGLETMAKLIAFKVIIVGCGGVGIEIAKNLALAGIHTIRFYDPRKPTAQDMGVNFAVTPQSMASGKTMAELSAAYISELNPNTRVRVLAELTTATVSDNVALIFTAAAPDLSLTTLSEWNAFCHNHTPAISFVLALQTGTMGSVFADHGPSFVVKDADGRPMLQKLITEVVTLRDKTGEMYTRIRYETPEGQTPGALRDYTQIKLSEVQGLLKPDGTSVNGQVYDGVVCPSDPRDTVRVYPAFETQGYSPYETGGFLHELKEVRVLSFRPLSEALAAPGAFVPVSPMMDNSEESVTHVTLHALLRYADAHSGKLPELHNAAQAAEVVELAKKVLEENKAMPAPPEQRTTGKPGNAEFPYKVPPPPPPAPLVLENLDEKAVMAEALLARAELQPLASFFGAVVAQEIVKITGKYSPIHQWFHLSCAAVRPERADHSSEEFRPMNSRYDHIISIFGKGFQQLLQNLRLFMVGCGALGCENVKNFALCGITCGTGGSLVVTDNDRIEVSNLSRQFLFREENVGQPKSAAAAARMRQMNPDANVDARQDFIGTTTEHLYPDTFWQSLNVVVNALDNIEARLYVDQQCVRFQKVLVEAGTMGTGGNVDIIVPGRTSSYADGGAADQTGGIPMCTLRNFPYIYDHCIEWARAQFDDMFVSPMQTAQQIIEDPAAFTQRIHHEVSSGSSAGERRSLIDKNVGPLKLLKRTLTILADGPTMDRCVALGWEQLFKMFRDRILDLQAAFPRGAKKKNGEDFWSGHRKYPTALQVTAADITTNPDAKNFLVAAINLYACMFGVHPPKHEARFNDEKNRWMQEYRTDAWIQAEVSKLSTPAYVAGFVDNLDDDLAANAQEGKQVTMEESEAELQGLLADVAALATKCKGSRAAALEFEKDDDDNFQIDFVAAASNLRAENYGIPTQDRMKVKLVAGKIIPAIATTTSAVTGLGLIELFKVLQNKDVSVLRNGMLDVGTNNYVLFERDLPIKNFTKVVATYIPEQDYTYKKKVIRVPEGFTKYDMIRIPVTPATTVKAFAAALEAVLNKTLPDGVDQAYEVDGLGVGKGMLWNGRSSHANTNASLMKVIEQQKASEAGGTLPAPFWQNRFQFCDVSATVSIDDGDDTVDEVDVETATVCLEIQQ
The assay can be described thus: Leishmania donovani Ubiquitin Activating Enzyme (LdE1). Format: functional. Conditions: 30 µM.

Assay [3] concerns the target AMP-activated protein kinase, AMPK (Homo sapiens) (UniProt P54646+O43741+P54619+Q9UGJ0+Q9Y478+Q13131+Q9UGI9). The assay can be described thus: AMP-dependent Kinase enzyme assay. An in vitro enzyme assay that detects ADP turnover that is directly proportional to AMPK activity. This uses naive AMPK that is activated during the assay with MK-8722. Format: functional. Conditions: 30 µM.

Assay [4] has as its target Sialic acid-binding Ig-like lectin 9 (Homo sapiens) (UniProt Q9Y336). The assay is described as follows: Hs-Siglec9 ALPHAscreen SOP 20170721. Conditions: 10 µM. A general note: Bead proximity is the source of the signal in Alpha formats.
Assay [5] has as its system Trypanosoma cruzi. The assay is described as follows: Trypanosoma cruzi phosphomannomutase and mannose-1-phosphate guanylyltransferase assay. Format: functional. Conditions: 10 µM.
Assay [6] addresses T2, Arginase-2, mitochondrial (Homo sapiens) (UniProt P78540).
T2 sequence (whole entry): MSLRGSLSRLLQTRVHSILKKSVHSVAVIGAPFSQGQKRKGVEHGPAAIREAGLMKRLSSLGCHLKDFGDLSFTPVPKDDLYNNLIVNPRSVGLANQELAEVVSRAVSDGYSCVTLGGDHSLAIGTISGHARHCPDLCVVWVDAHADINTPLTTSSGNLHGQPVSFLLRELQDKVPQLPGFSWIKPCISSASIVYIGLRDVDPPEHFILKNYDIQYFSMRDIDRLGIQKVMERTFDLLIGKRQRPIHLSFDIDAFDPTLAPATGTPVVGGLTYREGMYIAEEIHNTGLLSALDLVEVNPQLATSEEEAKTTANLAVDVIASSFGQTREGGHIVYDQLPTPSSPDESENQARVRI
The assay can be described thus: in vitro enzyme assay to detect the production of urea directly proportional to the activity of Arginase II. Further: in the data most compounds retested in dose-response had high values. Format: functional. The note with it: 33.3 µM.

For assay [7], the target named is T3, Proteasome subunit beta (Trypanosoma cruzi) (UniProt O96673).
T3 sequence (whole entry): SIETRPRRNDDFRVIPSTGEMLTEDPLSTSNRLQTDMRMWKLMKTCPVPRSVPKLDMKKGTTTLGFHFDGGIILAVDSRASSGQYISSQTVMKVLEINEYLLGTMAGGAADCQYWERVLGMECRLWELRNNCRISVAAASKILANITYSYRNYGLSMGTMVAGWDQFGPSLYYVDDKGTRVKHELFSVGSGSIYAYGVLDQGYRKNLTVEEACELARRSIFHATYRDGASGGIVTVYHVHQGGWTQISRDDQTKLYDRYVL
The assay is described as follows: Trypanosoma cruzi proteasome chymotrypsin-like activity (TcProtChymo) assay. Further: in the data most compounds retested in dose-response had high values. Format: functional. Conditions: 9.37 µM.

For assay [8], the species on record is Homo sapiens. The assay can be described thus: To identify inhibition of the IFN signalling (Jak-Stat) pathway via expression of an eGFP reporter gene under the control of an IFN-stimulated response element (ISRE) containing MxA promoter. Format: functional. Conditions: 30 µM.
The target in assay [9] is T4, Tyrosyl-tRNA synthetase, putative (Trypanosoma cruzi (strain CL Brener)) (UniProt Q4DSP6).
T4 sequence (whole entry): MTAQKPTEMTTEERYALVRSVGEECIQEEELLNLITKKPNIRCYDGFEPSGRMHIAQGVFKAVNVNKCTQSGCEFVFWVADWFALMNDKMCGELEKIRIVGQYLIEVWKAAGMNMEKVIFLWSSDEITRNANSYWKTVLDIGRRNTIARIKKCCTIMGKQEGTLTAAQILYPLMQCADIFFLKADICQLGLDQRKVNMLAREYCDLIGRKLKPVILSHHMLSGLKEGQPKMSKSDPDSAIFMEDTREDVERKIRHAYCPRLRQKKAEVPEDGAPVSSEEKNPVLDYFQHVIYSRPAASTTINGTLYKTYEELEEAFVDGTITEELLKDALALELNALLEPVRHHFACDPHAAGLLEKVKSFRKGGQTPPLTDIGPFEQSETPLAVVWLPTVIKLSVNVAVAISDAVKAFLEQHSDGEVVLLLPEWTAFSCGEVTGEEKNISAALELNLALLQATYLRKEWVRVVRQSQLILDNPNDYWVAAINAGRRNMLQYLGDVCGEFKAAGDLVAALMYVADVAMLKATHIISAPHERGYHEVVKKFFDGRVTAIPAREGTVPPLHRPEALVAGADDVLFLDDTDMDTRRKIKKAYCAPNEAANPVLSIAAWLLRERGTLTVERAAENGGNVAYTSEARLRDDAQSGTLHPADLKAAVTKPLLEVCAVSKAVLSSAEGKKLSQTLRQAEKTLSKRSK
The assay can be described thus: Trypanosoma cruzi tyrosyl tRNA synthetase (TcYRS) _High Tyrosine SOP. Further: in the data most compounds retested in dose-response had high values. Format: functional. The note with it: 30 µM.

Assay [10] has as its target T4, Tyrosyl-tRNA synthetase, putative (Trypanosoma cruzi (strain CL Brener)). The assay can be described thus: Trypanosoma cruzi tyrosyl tRNA synthetase (TcYRS) SOP. Format: functional. The note with it: 30 µM.
Assay [11] deals with Chromo domain-containing protein 1 (Saccharomyces cerevisiae (strain ATCC 204508 / S288c) (Baker's yeast)) (UniProt P32657). The assay can be described thus: ScCHD-1 Enzyme Inhibition Assay. Further: in the data most compounds retested in dose-response had high values. Format: functional. The note with it: 30 µM.
Chromo domain-containing protein 1 (Saccharomyces cerevisiae (strain ATCC 204508 / S288c) (Baker's yeast)), sequence (P32657 whole entry, the tested form may be a part): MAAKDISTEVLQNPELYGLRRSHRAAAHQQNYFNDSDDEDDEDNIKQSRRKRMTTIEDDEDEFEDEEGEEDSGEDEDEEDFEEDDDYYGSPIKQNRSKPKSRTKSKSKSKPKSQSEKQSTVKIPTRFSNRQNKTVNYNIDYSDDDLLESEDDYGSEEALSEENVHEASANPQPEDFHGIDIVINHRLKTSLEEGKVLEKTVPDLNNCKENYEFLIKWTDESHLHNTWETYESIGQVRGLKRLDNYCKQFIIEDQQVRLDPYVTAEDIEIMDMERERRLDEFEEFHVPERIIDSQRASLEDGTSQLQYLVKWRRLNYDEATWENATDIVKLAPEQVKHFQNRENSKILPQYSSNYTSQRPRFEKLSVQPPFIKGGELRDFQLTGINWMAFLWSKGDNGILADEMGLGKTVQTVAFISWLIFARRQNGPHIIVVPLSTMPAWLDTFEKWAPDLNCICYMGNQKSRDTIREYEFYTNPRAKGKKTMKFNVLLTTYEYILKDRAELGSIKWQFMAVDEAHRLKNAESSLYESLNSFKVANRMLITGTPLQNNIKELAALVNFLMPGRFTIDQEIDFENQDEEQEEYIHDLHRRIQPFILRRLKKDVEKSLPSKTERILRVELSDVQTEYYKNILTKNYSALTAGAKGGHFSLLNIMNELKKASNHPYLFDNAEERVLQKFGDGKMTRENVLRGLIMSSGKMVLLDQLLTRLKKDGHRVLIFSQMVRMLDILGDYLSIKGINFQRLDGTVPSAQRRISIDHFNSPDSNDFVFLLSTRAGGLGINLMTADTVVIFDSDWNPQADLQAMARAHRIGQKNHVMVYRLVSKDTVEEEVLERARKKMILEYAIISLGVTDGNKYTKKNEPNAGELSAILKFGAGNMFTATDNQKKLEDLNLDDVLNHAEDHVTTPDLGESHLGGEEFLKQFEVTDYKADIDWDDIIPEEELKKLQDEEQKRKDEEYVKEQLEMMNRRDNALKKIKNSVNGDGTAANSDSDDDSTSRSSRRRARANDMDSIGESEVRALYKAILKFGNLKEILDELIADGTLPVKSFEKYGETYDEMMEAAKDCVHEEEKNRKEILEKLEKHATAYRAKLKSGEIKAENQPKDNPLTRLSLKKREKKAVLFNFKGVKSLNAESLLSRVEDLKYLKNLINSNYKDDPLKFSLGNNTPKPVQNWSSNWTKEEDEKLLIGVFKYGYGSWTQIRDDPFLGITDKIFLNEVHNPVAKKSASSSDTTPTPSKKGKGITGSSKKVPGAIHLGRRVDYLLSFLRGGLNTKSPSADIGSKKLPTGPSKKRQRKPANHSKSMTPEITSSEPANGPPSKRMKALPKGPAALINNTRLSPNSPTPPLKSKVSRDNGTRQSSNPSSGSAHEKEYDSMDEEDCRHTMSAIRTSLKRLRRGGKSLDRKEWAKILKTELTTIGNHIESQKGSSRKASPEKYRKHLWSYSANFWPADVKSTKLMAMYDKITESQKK

For some assays here: Measured potencies and affinities stand elsewhere.

Protein translocase subunit SecA (Escherichia coli (strain K12)), sequence (P10408 whole entry): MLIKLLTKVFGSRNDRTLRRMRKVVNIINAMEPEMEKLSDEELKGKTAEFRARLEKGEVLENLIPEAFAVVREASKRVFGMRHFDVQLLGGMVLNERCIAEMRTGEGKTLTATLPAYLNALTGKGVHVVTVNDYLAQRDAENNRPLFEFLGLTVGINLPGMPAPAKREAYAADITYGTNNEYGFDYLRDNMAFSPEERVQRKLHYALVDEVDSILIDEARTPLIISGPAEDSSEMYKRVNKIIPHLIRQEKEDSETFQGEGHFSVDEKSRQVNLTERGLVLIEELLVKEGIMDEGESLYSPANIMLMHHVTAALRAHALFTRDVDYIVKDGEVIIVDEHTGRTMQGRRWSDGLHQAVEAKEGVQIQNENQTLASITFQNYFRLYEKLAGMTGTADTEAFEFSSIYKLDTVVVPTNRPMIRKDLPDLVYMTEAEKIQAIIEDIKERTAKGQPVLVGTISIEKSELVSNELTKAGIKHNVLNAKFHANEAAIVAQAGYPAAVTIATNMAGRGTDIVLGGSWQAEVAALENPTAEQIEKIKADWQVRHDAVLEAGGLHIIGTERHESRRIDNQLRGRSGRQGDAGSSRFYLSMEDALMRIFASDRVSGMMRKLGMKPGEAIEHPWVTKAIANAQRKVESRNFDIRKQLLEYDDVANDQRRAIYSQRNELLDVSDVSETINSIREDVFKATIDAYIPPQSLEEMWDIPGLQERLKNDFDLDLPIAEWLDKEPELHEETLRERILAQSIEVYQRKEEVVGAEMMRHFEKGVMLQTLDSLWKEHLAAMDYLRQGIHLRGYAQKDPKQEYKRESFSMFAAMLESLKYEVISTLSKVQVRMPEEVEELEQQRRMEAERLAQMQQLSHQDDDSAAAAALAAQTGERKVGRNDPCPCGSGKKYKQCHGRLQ
Sialic acid-binding Ig-like lectin 9 (Homo sapiens), sequence (Q9Y336 whole entry): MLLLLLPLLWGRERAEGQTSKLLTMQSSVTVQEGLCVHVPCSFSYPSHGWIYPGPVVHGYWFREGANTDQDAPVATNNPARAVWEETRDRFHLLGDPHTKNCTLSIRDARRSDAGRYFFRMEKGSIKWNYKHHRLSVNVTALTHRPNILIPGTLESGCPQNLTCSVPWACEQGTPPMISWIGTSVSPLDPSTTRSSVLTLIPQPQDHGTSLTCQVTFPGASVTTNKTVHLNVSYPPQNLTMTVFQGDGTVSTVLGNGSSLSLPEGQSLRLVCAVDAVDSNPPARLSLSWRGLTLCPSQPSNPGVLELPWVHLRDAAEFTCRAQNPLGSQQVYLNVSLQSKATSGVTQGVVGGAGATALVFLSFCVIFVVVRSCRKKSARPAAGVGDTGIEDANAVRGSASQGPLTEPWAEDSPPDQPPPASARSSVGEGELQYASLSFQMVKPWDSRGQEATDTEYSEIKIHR

Take `N#Cc1cn(C2CC2)c(=O)n(CC(O)c2ccc(OC(F)F)cc2)c1=O` (stereo not given): the Percent Effect in assay [1] is -5.26%; in assay [2] it was 15.8%; in assay [3], -4.7%; in assay [4] it was 7.1%; in assay [5], 6.01%; in [6], 0%. Besides, the Percent Effect is 11.2% in assay [7]; 3.44% in [8]; 0.49% in assay [9]; 17.1% in [10]; -12.4% in assay [11].
Turning to `Cc1ncc(CN(C)CC2CCCN2c2cccnn2)s1` (stereo not given), the Percent Effect in assay [1] was -4.33%; in [2], 1.27%; in assay [3], -16.7%; in assay [4], 0.813%; in assay [5], 3.79%; in assay [6] it was -0.645%. Besides, the Percent Effect in assay [7] is 25.6%; in assay [8], 0.297%; in [9], 9.38%; in assay [10] it was 2.53%; in assay [11], -37.9%.
On to `COCCN1CCN(CCCS(C)(=O)=O)CC1C` (stereo not given), for which the Percent Effect is -5.52% in assay [1]; 21.6% in assay [2]; -8.32% in assay [3]; 7.36% in assay [4]; 9.56% in assay [5]; 0.924% in assay [6]. Moreover, the Percent Effect in assay [7] came out at 9.16%; in [8], 4.15%; in assay [9], 9.9%; in [10], 28.1%; in assay [11], 52%.
Consider `CCc1nnsc1C(=O)N1CCOC(c2nc(C)n[nH]2)C1` (stereo not given), for which the Percent Effect in [1] is -5.12%; in assay [2], 8.86%; in assay [3], -2.61%; in assay [4], -4.1%; in assay [5] it was 0.718%; in [6] it was -0.215%. Also, the Percent Effect in [7] was 8.23%; in assay [8], -0.829%; in assay [9], 5.21%; in assay [10], 17.7%; in assay [11] it was -30.2%.
With `CC(C)(C)c1cnc(CN2CCC[C@H]2CO)o1`, the Percent Effect in assay [1] is -1.75%; in assay [2] it was -5.2%; in [3], 4.08%; in assay [4], 12.3%; in [5], 5.62%; in assay [6], -0.712%. Besides, the Percent Effect is -1.01% in assay [7]; -3.74% in [8]; 7.77% in [9]; 9.76% in [10]; -5.64% in assay [11].
As for `Cc1noc([C@@H]2C[C@H]3OCC[C@H]3N(S(=O)(=O)c3cccnc3)C2)n1`, the Percent Effect is -2.85% in assay [1]; 11% in assay [2]; -6.86% in [3]; 6.79% in assay [4]; 5.75% in [5]; -5.19% in assay [6]. The Percent Effect in assay [7] was 4.02%; in [8] it was -3.51%; in assay [9], 3.12%; in [10], 11.1%; in [11], -6.9%.
Take `COCc1ccccc1C(=O)N1CCCC(n2nc(C)cc2C)C1` (stereo not given): the Percent Effect in [1] was -3.82%; in [2], 5.06%; in assay [3], -3.09%; in [4], 3.7%; in assay [5] it was 4.06%; in assay [6], -6.08%. The Percent Effect was 4.67% in assay [7]; -9.14% in assay [8]; 4.43% in assay [9]; 3.8% in [10]; -4.28% in [11].
For `Cc1cc(C)c(CNC(=O)NCCOc2ccc3c(c2)CCC3)c(=O)[nH]1`, the Percent Effect in assay [1] was -3.48%; in [2], -5.26%; in [3], 0.256%; in [4] it was 7.3%; in assay [5] it was 9.96%; in assay [6], 0.383%. For the same molecule, the Percent Effect in assay [7] stood at 0%; in assay [8] it was 3.96%; in [9] it was 1.47%; in assay [10], 0%; in assay [11], 3.04%.
`O=C(NS(=O)(=O)c1ccc2c(c1)OCCO2)c1ccc(Br)cc1F`: the Percent Effect is -3.37% in assay [1]; -13.9% in [2]; 13.5% in assay [3]; 1.7% in assay [4]; -2.36% in [5]; 1.07% in [6]. Besides, the Percent Effect in [7] was 12%; in assay [8], -21.1%; in assay [9] it was -13.5%; in assay [10], -15.2%; in assay [11], -10.5%.
As to `O=C(c1ccn(-c2cccc(Cl)c2)n1)N1CCN(C2CC2)CC1`, the Percent Effect was -11.5% in [1]; 10.4% in [2]; -3.12% in assay [3]; 2.64% in [4]; -4.49% in assay [5]; -1.78% in assay [6]. In addition, the Percent Effect was 27.5% in assay [7]; 29.6% in assay [8]; -0.971% in assay [9]; -4.88% in assay [10]; -3.18% in assay [11].

The values above are taken from ChEMBL document CHEMBL3988442, “University of Dundee, Small-Polar-MMV Screening Library” (2021).
